Assay [1] concerns Neuropilin-2 / VEGF-C interaction (human). Description: small molecules blocking Neuropilin-2/VEGF-C interaction – biochemical, microplate binding format, z-score (AID 743281; call rule not given here). Particulars: microplate NRP2/VEGF-C binding assay; stronger effect = lower value.
Assay [2] is described as follows: viability loss in pontine glioma line – cell-based, SU-DIPG-XIII, MIPE4.0, CellTiter-Glo, qHTS, dose response (AID 1347061; cut-off not given, nearly all actives have AC50 up to about 37 µM;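 note: cells exposed to compound for 48 hours before readout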). Particulars: CellTiter-Glo ATP luminescence. A general note: ATP-based viability assays read luminescence as a measure of living cells.
Assay [3] is described as follows: viability loss in pontine glioma line – cell-based, JHH-DIPG-1, MIPE4.0, CellTiter-Glo, qHTS, dose response (AID 1347062; cut-off not given, nearly all actives have AC50 up to about 27 µM;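 for AC50: cells exposed to compound for two days before readout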). Particulars: JHH-DIPG-1 viability, CellTiter-Glo ATP luminescence.
The nature of assay [4]: viability loss in pontine glioma line – cell-based, SU-DIPG-IV, MIPE4.0, CellTiter-Glo, qHTS, dose response (AID 1347063; cut-off not given, nearly all actives have AC50 up to about 30 µM;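 note: compound exposure lasted 48 hours before the viability readout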). Conditions: CellTiter-Glo ATP luminescence.
Assay [5] is described as follows: viability loss in pontine glioma line – cell-based, SU-DIPG-XIII, MIPE5.0, CellTiter-Glo, qHTS, dose response (AID 1347064; cut-off not given, nearly all actives have AC50 up to about 23 µM). Conditions: CellTiter-Glo ATP luminescence.
A short description of assay [6]: viability loss in pontine glioma line – cell-based, SU-DIPG-XXV, MIPE5.0, CellTiter-Glo, qHTS, dose response (AID 1347065).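 Note: cells exposed to compound for 48 hours before ATP readout.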 Particulars: CellTiter-Glo ATP luminescence.
A short description of assay [7]: JHH-DIPG-1 glioma cell viability, MIPE5.0 library, CellTiter-Glo luminescence, qHTS (AID 1347067).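 Note: cells exposed to compound for 48 hours before readout.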 Conditions: JHH-DIPG-1 glioma viability, CellTiter-Glo ATP luminescence.
The nature of assay [8]: growth inhibition of DIPG cells – cell-based, MIPE5.0 library, qHTS (AID 1347068; cut-off not given, nearly all actives have IC50 up to about 30 µM). Particulars: SU-DIPG-XXV viability. On the technique in general: Quantitative high-throughput screening tests each substance at several concentrations.
Assay [9] has as its target NAD(+) hydrolase SARM1 (Homo sapiens) (UniProt Q6SZW1). The experiment in a line: blocking NAD cleavage by SARM1 SAM-TIR – cell lysate, NAD-Glo luminescence (AID 1508614;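 active = compound whose remaining NAD level is above about 45 nM, limit read from the data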;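 note: higher remaining NAD means stronger inhibition of SARM1 NADase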). Particulars: SAM-TIR HEK293T lysate NADase, at 1 µM, stronger effect = higher value.
Assay [10] concerns the target Mitogen-activated protein kinase 7 (Homo sapiens) (UniProt Q13164). The experiment in a line: Gal4-ERK5 driven luciferase induction – cell-based, HTS, primary screen (AID 1508626;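 active = luciferase signal above three times the same-plate solvent-only control wells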;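 note: luciferase driven by Gal4-ERK5 fusion binding five Gal4 sites before minimal TATA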). Conditions: HeLa Gal4-ERK5 transactivation, 18 h, at 5 µM, stronger effect = higher value.
Assay [11] deals with Aerobactin synthetase IucA (Klebsiella pneumoniae). The experiment in a line: inhibition of K. pneumoniae IucA enzyme – biochemical, Tocris library, absorbance (AID 1345561; call rule not given here;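 note: 100% = enzyme without compound and 0% = no enzyme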). Particulars: purified IucA enzyme assay, absorbance (OD) read-out; stronger effect = lower value;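 tested at 8 µM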.
A short description of assay [12]: galactose survival enhancers in mitochondrial complex I cybrids – cell-based, galactose medium, ATP luminescence, primary screen (AID 1645843;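 active = z-score of at least 1.8 in each of two replicates, scored against plate mean and spread of sample wells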;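 note: positive z means more ATP and so rescue of galactose-driven cybrid death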). Particulars: complex I mutant cybrid cells, 72 h, stronger effect = higher value.
The nature of assay [13]: viability loss in pontine glioma line – cell-based, SU-DIPG-XVII, MIPE5.0, CellTiter-Glo, qHTS, dose response (AID 1347060). Conditions: CellTiter-Glo ATP luminescence.
Assay [14] is described as follows: growth inhibition of DIPG cells – cell-based, MIPE4.0 library, CellTiter-Glo luminescence, qHTS (AID 1347066; cut-off not given, nearly all actives have AC50 up to about 30 µM;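 note: cells exposed to compound for 48 hours before readout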). Particulars: SU-DIPG-VI viability, CellTiter-Glo ATP luminescence.
The nature of assay [15]: blockers of cellular phospholipid synthesis – cell-based, LOPAC library, screen 4, primary screen (AID 1347384; call rule not given here). Conditions: animal cells, phospholipid biosynthesis inhibition screen; at 10 µM.

Each structure is given as a SMILES string. Values joined by “and” are separate entries in the source; they are usually repeats but may differ in a detail not shown here. Equal entries are not always repeated. A number with no mark means an inactive call. Records with an inconclusive call do not appear. Active and inactive are the calls of the source. Unless noted, no cut-off is given here; in the data, nearly all actives have AC50 up to about 26 µM.

Broadly, the remaining activity is the signal under treatment as a percentage of the control signal. Broadly, the AC50 is the concentration at which the activity in the assay is half-maximal.

Chain of NAD(+) hydrolase SARM1 (Homo sapiens) (Q6SZW1 whole entry, looked up, the tested form may be a part): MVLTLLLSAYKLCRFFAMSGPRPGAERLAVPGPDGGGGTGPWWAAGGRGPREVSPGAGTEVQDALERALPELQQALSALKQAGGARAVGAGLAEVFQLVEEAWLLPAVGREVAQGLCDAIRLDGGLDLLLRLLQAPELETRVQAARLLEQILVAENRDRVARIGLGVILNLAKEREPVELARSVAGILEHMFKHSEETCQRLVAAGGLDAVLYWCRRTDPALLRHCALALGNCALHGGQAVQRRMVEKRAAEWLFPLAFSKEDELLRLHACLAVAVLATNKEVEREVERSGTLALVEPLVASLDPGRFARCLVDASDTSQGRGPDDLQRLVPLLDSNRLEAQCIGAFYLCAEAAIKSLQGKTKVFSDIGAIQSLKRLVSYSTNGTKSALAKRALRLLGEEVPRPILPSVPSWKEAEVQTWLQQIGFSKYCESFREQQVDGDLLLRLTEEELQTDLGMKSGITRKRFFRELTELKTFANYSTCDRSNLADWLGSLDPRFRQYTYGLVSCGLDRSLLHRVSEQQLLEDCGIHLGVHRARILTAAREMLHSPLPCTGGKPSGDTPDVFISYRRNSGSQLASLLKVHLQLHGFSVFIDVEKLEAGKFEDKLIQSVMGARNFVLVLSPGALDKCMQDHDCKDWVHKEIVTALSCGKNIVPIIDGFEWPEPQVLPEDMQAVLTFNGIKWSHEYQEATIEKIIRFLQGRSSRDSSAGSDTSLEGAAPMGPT
Chain of Mitogen-activated protein kinase 7 (Homo sapiens) (Q13164 whole entry, looked up, the tested form may be a part): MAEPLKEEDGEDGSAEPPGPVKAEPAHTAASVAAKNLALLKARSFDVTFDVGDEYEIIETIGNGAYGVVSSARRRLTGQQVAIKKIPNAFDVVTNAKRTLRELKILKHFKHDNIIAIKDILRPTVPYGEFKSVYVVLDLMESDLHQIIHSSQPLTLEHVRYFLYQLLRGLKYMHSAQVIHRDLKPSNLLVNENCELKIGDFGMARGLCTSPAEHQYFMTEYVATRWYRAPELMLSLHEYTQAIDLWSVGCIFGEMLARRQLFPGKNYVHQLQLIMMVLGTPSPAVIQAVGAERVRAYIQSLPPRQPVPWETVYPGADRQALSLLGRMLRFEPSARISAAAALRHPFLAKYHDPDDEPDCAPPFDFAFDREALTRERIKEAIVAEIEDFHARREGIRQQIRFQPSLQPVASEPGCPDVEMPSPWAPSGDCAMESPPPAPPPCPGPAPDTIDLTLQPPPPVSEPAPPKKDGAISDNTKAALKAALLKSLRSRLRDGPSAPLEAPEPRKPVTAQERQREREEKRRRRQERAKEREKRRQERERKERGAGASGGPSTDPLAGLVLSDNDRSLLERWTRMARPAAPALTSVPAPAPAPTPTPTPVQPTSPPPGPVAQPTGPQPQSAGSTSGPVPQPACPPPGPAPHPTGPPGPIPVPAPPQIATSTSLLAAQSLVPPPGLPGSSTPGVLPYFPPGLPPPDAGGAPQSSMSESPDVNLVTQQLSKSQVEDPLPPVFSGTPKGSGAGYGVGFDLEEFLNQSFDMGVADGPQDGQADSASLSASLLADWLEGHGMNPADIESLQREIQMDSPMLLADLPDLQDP

With `COc1c(N2C[C@@H]3CCCN[C@@H]3C2)c(F)cc2c(=O)c(C(=O)O)cn(C3CC3)c12`, in assay [1], the z-score is -1.5. In addition, the call in assay [2], in assay [3], in assay [4], in assay [5], in [6] and in assay [7] was inactive. Moreover, in assay [8], the compound was classed as inactive. Further, the remaining NAD in assay [9] was 10 nM. The luciferase signal in [10] is 64 AU.

For `Cc1c(C(=O)NN2CCCCC2)nn(-c2ccc(Cl)cc2Cl)c1-c1ccc(I)cc1`, the z-score in [1] was 0.177; in [12], -1.88 and -0.83. For the same compound, the remaining activity in [11] was 112%.

Regarding `CC[C@H]1OC(=O)[C@H](C)[C@@H](O[C@H]2C[C@@](C)(OC)[C@@H](O)[C@H](C)O2)[C@H](C)[C@@H](O[C@@H]2O[C@H](C)C[C@H](N(C)C)[C@H]2O)[C@](C)(O)C[C@@H](C)CN(C)[C@H](C)[C@@H](O)[C@]1(C)O`, the compound was called inactive in [13], in [3], in assay [4], in assay [5], in assay [6] and in assay [14]. In addition, the compound was classed as inactive in assay [7] and in assay [8]. Moreover, in [9], the remaining NAD was 10 nM. For the same compound, the luciferase signal in [10] was 20 AU. Moreover, the z-score in assay [12] is 1.2.

In the case of `CN1[C@@H]2CCC[C@H]1CC(NC(=O)c1nn(C)c3ccccc13)C2` (some centres undefined), the z-score in assay [1] is 1.21; in assay [12], 0.01. The outcome in assay [13], in assay [2], in [3], in assay [5], in assay [6] and in assay [14] was inactive. Moreover, the outcome in assay [7] and in assay [8] was inactive. Also, the remaining NAD in assay [9] was 10 nM.

As to `Cc1cc2c(s1)Nc1ccccc1N=C2N1CCN(C)CC1`, the compound was called inactive in [1], in assay [13], in assay [2], in assay [3], in assay [5] and in assay [6]. Also, the compound was classed as inactive in assay [14], in [8] and in assay [15]. The AC50 in assay [7] was 1.18 µM (active). For the same compound, the remaining NAD in assay [9] is 10 nM. Besides, in assay [10], the luciferase signal is 136 AU. The z-score in [12] is -0.17 and -0.015.

Take `CNCC[C@H](Oc1cccc2ccccc12)c1cccs1`: the z-score in assay [1] is 0.369 and 0.383. Moreover, in [2], the concentration at half-maximal activity (AC50) is 1.32 µM (active). Moreover, the outcome in assay [14] was inactive. The remaining NAD in [9] was 10 nM. Also, the luciferase signal in [10] is 36 AU.

As for `CCN(CC)CC#CCOC(=O)C(O)(c1ccccc1)C1CCCCC1` (centres undefined), the compound was called inactive in assay [2], in assay [3], in [4], in assay [14] and in assay [15]. For the same compound, the remaining NAD in [9] was 10 nM. Further, the luciferase signal in assay [10] was 68 AU. Further, in [12], the z-score is -1.22 and -1.39.

Consider `CN1CC(=O)N2[C@H](c3ccc4c(c3)OCO4)c3[nH]c4ccccc4c3C[C@@H]2C1=O`, for which, in assay [1], the z-score was 1.08. For the same compound, the result in assay [13], in [2], in [3], in assay [4], in assay [5] and in [6] was inactive. The compound was called inactive in [14], in assay [7] and in assay [8]. Moreover, the remaining NAD in assay [9] is 10 nM. For the same compound, the luciferase signal in assay [10] is 40 AU.

With `CC(CCCCC(=O)Nc1ccc(C(F)(F)F)cc1)NCCc1cnc[nH]1` (centres undefined), the z-score in assay [1] is -0.258; in assay [12] it was 0.675 and -0.77. Also, in assay [11], the remaining activity is 92.5%.

As for `CN(C)CCc1c[nH]c2ccc(Cn3cncn3)cc12`, the compound was classed as inactive in [1], in assay [2] and in [14]. For the same compound, the AC50 in [3] and in assay [4] was 20.9 µM (active) in each case. In [9], the remaining NAD was 10 nM. Also, in [10], the luciferase signal was 52 AU. Further, the z-score in assay [12] is 0.12.

With `C[C@H]1O[C@H](O[C@H]2[C@H](O)[C@@H](O)[C@@H](O[C@H]3[C@H](O)[C@@H](O)C(O)O[C@@H]3CO)O[C@@H]2CO)[C@H](O)[C@@H](O)[C@@H]1N[C@H]1C=C(CO)[C@@H](O)[C@H](O)[C@H]1O` (some centres undefined), the z-score in [1] was -1.33. The outcome in [13], in [2], in [3], in assay [6], in assay [14] and in [7] was inactive. Further, the result in assay [8] was inactive. For the same compound, the remaining NAD in assay [9] was 10 nM. Besides, the luciferase signal in assay [10] is 52 AU.

The values above are taken from PubChem BioAssay.
